Our source for the growth values is PubChem BioAssay (NCI).

SMILES strings stand for the structures. About 83,000 compounds went through this panel and 20% of them were active in at least one assay; those are over-represented in the sample as a whole.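 Interpretation: 100, growth as untreated; towards 0, rising growth inhibition; 0, no net growth; 0 to -100, cell death. Compounds scoring below 10 were considered active.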 A number with no mark means an inactive call. Calls of active or inactive are those of the source.

What all share (test): NCI-60 one-dose screen, 48 h (100 = growth as untreated, 0 = no growth, -100 = all killed)
What all share (settings): 10 µM unless noted

Experiment [1] deals with HCT-15 colon.
Experiment [2] deals with HT29 colon.
The test system of experiment [3] is SNB-75 CNS.
Experiment [4] relates to SNB-19 CNS.
Experiment [5] deals with U251 CNS.
Experiment [6] concerns PC-3 prostate.
The test system of experiment [7] is SK-MEL-5 melanoma.
In experiment [8] the test system is UACC-62 melanoma.
Experiment [9] has as its system LOX IMVI melanoma.
Experiment [10] has as its system SK-MEL-28 melanoma.
Experiment [11] has as its system SK-MEL-2 melanoma.
Experiment [12] relates to EKVX NSCLC.
The subject of experiment [13] is SN12C renal.
For experiment [14], the system named is UO-31 renal.
Experiment [15] has as its system TK-10 renal.
Experiment [16] has as its system ACHN renal.
Experiment [17] relates to CAKI-1 renal.
Experiment [18] has as its system A498 renal.
Experiment [19] has as its system CCRF-CEM leukemia.
The test system of experiment [20] is MOLT-4 leukemia.

As to `[2H]C([2H])([2H])Oc1cc(F)ccc1/C=C/C(=O)/C=C(/C=C/c1ccc(F)cc1OC([2H])([2H])[2H])OB(F)F`, the growth in [1] was 25.3%; in [2] it was 32.4%; in experiment [3], 81.1%; in experiment [4], 56.9%; in [5] it was 31.7%; in experiment [6], 43.8%. For the same compound, the growth in [7] was 30.6%; in experiment [8], 20.9%; in experiment [9], 2.12% (active); in experiment [10] it was 29.5%; in experiment [11] it was 48%; in [12] it was 76.6%. Besides, the growth in [13] was 42.6%; in experiment [14] it was 49.5%; in experiment [15], 43.6%; in [16], 14.8%; in [17], 18.2%; in experiment [18], 89%. Moreover, the growth in experiment [19] is 2.38% (active); in [20], 1.25% (active).
In the case of `COc1ccc2c(c1)oc1c(C)c3c(c(C)c12)C(=O)N(Nc1ccccc1)C3=O`, the growth in experiment [1] was 105%; in [2], 106%; in experiment [3], 94.5%; in experiment [4], 99%; in experiment [5] it was 108%; in experiment [6], 109%. Moreover, the growth in experiment [7] was 100%; in experiment [8], 98.5%; in [9], 100%; in [10], 95.3%; in [11] it was 99%; in [12], 108%. Also, the growth in experiment [13] was 97%; in experiment [14], 84%; in experiment [15], 114%; in [16], 99.4%; in experiment [17], 91.5%; in experiment [18] it was 117%. The results for the growth in experiment [19] and in [20] were 111% and 99.8%, respectively.
`N#Cc1c(-c2cccc(F)c2)cc(-c2cccnc2)[nH]c1=O`: the growth in [1] is 104%; in experiment [2], 104%; in experiment [3], 97.1%; in experiment [4] it was 99.9%; in [5], 101%; in experiment [6] it was 101%. The growth in experiment [7] is 104%; in experiment [8], 97.5%; in experiment [9], 98.8%; in experiment [10], 104%; in experiment [11], 110%; in experiment [12] it was 106%. Further, the growth is 96.4% in experiment [13]; 90.2% in experiment [14]; 106% in experiment [15]; 101% in [16]; 95.9% in experiment [17]; 116% in [18]. The results for the growth in experiment [19] and in experiment [20] were 104% and 99.7%, respectively.
In the case of `CN(Cc1ccccc1)c1nc(Cl)c(C2CC(c3ccc(F)cc3)=NN2C=O)s1` (stereo not given), the growth is 90.4% in experiment [1]; 95.4% in experiment [2]; 97.3% in experiment [3]; 98.1% in experiment [4]; 97.7% in [5]; 83.6% in experiment [6]. The growth was 90.4% in experiment [7]; 79.2% in experiment [8]; 92.8% in experiment [9]; 106% in [10]; 116% in [11]; 77.9% in experiment [12]. In addition, the growth is 103% in [13]; 76.7% in experiment [14]; 96.2% in experiment [15]; 105% in [16]; 83.8% in experiment [17]; 100% in experiment [18]. Moreover, the growth is 95.6% in [19] and 91.9% in experiment [20].
Turning to `O=C1OCC2=C1C(c1cccc([N+](=O)[O-])c1)c1cc3c(cc1N2CCO)CCC3` (stereo not given), the growth in [1] is 9.41% (active); in experiment [2], 3.43% (active); in [3], 41.9%; in experiment [4], 25%; in experiment [5], 13.8%; in experiment [6], 21.7%. Also, the growth in experiment [7] is 1.24% (active); in [8] it was 43.9%; in [9] it was 20.5%; in experiment [10], 53.7%; in experiment [11], 17.7%; in experiment [12] it was 36.8%. In addition, the growth was 36.3% in experiment [13]; 39% in experiment [14]; 60.1% in experiment [15]; 27.5% in [16]; 31% in experiment [17]; -5.04% (active) in experiment [18]. For the same compound, the growth in [19] is 7.25% (active); in experiment [20] it was 14%.
Consider `COc1ccc(/C=C(\C#N)c2cc3ccccc3[nH]2)cc1`, for which the growth in [1] is 14%; in experiment [2], 8.16% (active); in experiment [3], 18.6%; in experiment [4], 39.7%; in experiment [5], 18.7%; in [6] it was 51%. Moreover, the growth is 22.2% in [7]; 31.4% in experiment [8]; 30.3% in experiment [9]; 49.5% in experiment [10]; 26.2% in [11]; 45.3% in experiment [12]. The growth was 42.2% in experiment [13]; 46.9% in experiment [14]; 53.6% in experiment [15]; 56.5% in experiment [16]; 33.9% in experiment [17]; 32.1% in experiment [18]. The growth in experiment [19] is 13.5%; in experiment [20] it was 24.4%.
With `C=CCNC(=O)Cc1c(-c2ccc(OC)cc2)oc2c(OC)c3c(c(OC)c12)OCO3`, the growth was 86.7% in experiment [1]; 86.5% in experiment [2]; 96.4% in experiment [3]; 95.3% in experiment [4]; 105% in experiment [5]; 95.2% in experiment [6]. Moreover, the growth was 96.3% in experiment [7]; 89% in [8]; 93% in [9]; 109% in experiment [10]; 108% in experiment [11]; 107% in [12]. The growth is 94.6% in experiment [13]; 80.8% in experiment [14]; 110% in [15]; 104% in experiment [16]; 87.8% in experiment [17]; 55% in experiment [18]. The growth in experiment [19] is 94.1%; in experiment [20] it was 99.7%.
